According to PubChem BioAssay (NCATS):
Inconclusive results are not listed. Calls of active or inactive are those of the source. Unless noted, calls come from the whole dose curve; as a rule, active = well fitted curve in the direction sought with a large enough effect; inconclusive = small, poorly fitted or top-dose-only effect, or another doubt; inactive = no such curve, though single readings can be large; an effect the other way counts as inactive or inconclusive.

What was measured:
[1] = qHTS for Inhibitors of Plasmodium falciparum (GB4) proliferation (AID 504315);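 note: 0% = DMSO vehicle and -100% = 0.29 µM artemisinin control; nearly all actives have a fitted effect of over 50% in size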
In short: (§1)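 Erythrocytes infected with P. falciparum line (0.3% parasitemia, 2.5% hematocrit final) incubated with compounds 72 h at 37 °C, 5% CO2; SYBR Green lysis buffer added, fluorescence read next day. Normalized to 0.29 uM artemisinin and DMSO.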

[2] = qHTS for Inhibitors of Plasmodium falciparum (7G8) proliferation (AID 504316); note: nearly all actives have a fitted effect of over 65% in size; note: potency is the fitted concentration of half-maximal effect;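 for activity change, negative = inhibition: series mostly up to about 6.7 µM; 0% = DMSO vehicle and -100% = 0.29 µM artemisinin full kill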
In short: as §1

[3] = qHTS for Inhibitors of Plasmodium falciparum (HB3) proliferation (AID 504318);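 note: 0% = DMSO vehicle and -100% = artemisinin control; nearly all actives have a fitted effect of over 60% in size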
In short: as §1

[4] = qHTS for Inhibitors of Plasmodium falciparum (CP250) proliferation (AID 504320);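 note: plate controls were DMSO vehicle for no effect and 0.29 µM artemisinin control for full effect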
In short: as §1

[5] = molecular target: Atrial natriuretic peptide receptor 1 (Homo sapiens) (UniProt P16066); assay: Natriuretic polypeptide receptor (hNpr1) antagonism - Pilot CMLD screen (AID 1347052; calls by dose curve;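 note: cGMP level read as GloSensor luciferase luminescence after agonist stimulation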; note: potency is the fitted concentration of half-maximal effect;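 for activity change, negative = inhibition: HEK293 cells with hNpr1 stimulated by hNppA peptide at 0.1 nM; series mostly up to about 9.2 µM; % is set by controls: 0 for no effect and ±100 for the full control effect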)
[6] = molecular target: Cytochrome P450 2C9 (Homo sapiens) (UniProt P11712); assay: qHTS Assay for Inhibitors and Substrates of Cytochrome P450 2C9 (AID 883); note: % is set by controls: 0 for no effect and ±100 for the full control effect; nearly all actives have a fitted effect of over 60% in size
In short: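 Signal: luciferase luminescence reporting luciferin produced by CYP2C9. Conditions: 10nM enzyme, Luciferin-H 100uM at KM, 25mM KPO4, 37C, 60 min NADPH-driven reaction. Reference: 57uM sulphaphenazole as 100% inhibition.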

[7] = molecular target: Cytochrome P450 3A4 (Homo sapiens) (UniProt P08684); assay: qHTS Assay for Inhibitors and Substrates of Cytochrome P450 3A4 (AID 884); note: series mostly up to about 57 µM; % is set by controls: 0 for no effect and ±100 for the full control effect; nearly all actives have a fitted effect of over 50% in size
In short: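 20 nM human CYP3A4 with 25 uM Luciferin-PPXE (at KM) in 200 mM KPO4, preincubated 10 min with compound; NADPH regeneration started a 60 min RT reaction. Luciferin detected by luminescence, normalized to 57 uM ketoconazole as full inhibition.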

[8] = molecular target: Cytochrome P450 2D6 (Homo sapiens) (UniProt P10635); assay: qHTS Assay for Inhibitors and Substrates of Cytochrome P450 2D6 (AID 891);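 note: luciferin methyl ether substrate demethylated by CYP2D6 with NADPH regeneration; % is set by controls: 0 for no effect and ±100 for the full control effect; nearly all actives have a fitted effect of over 60% in size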
In short: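 Human CYP2D6 (5 nM) with 30 uM Luciferin-ME EGE (at Km) in 100 mM KPO4, compound preincubated 10 min, then NADPH regeneration system for 60 min at room temperature. Luciferin read by luminescence; normalized to 1.43 uM quinidine.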

[9] = molecular target: Cytochrome P450 2C19 (Homo sapiens) (UniProt P33261); assay: qHTS Assay for Inhibitors and Substrates of Cytochrome P450 2C19 (AID 899); note: % is set by controls: 0 for no effect and ±100 for the full control effect; nearly all actives have a fitted effect of over 60% in size
In short: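 Signal comes from luciferase acting on luciferin released by CYP2C19-mediated hydroxylation of Luciferin-H EGE, 10uM (KM). Assay mix: 5nM enzyme, 50mM KPO4; 60 min at 37C with NADPH regeneration. Data normalized against 57uM ketoconazole.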

Sequence of Atrial natriuretic peptide receptor 1 (Homo sapiens) (P16066 whole entry, looked up): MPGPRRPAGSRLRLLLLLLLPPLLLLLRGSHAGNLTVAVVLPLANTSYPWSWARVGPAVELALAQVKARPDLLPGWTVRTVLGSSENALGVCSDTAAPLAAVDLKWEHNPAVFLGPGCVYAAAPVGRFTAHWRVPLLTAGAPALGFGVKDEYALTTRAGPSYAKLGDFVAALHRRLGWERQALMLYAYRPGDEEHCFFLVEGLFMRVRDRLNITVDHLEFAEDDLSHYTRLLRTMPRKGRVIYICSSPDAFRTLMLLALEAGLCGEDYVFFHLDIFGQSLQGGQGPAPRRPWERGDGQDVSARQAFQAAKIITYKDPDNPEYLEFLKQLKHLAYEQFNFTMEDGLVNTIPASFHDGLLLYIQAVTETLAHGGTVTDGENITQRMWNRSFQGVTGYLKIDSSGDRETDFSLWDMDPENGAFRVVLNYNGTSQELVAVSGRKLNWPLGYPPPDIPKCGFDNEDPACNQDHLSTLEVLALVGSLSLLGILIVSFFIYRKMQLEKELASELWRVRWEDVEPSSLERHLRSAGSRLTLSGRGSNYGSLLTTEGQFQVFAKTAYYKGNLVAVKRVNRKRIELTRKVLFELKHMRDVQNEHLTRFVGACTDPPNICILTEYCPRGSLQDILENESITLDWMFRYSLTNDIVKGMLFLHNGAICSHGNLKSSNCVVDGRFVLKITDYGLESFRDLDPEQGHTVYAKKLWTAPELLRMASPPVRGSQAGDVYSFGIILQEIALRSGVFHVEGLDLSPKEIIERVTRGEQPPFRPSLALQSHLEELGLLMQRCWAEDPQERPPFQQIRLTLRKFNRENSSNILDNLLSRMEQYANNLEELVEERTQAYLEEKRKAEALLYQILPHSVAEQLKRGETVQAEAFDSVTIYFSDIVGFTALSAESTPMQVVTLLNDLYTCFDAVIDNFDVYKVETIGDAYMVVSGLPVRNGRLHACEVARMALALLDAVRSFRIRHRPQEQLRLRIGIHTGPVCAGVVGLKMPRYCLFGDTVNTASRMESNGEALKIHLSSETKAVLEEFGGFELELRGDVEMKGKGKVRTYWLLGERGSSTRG
Sequence of Cytochrome P450 3A4 (Homo sapiens) (P08684 whole entry, looked up): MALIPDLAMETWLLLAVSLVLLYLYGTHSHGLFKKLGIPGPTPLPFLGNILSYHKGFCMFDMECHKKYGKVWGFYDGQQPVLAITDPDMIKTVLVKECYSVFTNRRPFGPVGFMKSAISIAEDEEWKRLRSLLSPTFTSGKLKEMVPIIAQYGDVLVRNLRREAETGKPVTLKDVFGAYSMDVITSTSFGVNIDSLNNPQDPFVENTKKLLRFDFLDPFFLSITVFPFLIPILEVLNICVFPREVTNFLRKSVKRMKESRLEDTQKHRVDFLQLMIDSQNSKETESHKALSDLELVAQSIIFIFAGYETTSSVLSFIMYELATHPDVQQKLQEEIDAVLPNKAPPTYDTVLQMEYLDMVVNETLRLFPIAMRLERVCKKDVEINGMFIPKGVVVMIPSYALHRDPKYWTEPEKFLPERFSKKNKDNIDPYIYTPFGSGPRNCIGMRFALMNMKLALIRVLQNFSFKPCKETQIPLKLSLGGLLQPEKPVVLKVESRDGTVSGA
Sequence of Cytochrome P450 2C19 (Homo sapiens) (P33261 whole entry, looked up): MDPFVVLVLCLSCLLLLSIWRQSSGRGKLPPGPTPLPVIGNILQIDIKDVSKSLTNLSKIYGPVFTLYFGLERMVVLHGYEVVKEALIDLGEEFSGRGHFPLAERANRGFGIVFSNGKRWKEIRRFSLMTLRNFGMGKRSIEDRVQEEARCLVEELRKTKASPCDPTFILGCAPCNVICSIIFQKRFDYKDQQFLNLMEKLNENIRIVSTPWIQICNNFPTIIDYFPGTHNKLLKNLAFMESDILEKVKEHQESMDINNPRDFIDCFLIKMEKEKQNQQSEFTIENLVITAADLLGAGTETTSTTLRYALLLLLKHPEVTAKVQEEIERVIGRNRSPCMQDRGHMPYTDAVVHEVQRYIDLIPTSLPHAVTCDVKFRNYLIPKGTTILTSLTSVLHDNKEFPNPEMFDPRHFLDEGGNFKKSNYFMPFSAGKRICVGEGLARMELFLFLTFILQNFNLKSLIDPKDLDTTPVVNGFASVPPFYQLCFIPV
Sequence of Cytochrome P450 2C9 (Homo sapiens) (P11712 whole entry, looked up): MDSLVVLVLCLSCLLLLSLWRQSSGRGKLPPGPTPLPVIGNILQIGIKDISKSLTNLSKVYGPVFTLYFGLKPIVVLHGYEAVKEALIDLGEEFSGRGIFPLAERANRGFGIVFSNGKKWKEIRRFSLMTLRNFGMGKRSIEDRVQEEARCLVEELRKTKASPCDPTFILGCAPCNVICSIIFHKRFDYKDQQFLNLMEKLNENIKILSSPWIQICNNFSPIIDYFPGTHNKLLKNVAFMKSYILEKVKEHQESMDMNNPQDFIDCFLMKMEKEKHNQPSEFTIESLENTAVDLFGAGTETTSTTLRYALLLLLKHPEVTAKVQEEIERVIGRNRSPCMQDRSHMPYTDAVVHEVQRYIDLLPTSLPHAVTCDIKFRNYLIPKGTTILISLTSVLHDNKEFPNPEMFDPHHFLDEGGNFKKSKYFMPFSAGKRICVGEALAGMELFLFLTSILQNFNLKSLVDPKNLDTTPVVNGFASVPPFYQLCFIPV
Sequence of Cytochrome P450 2D6 (Homo sapiens) (P10635 whole entry, looked up): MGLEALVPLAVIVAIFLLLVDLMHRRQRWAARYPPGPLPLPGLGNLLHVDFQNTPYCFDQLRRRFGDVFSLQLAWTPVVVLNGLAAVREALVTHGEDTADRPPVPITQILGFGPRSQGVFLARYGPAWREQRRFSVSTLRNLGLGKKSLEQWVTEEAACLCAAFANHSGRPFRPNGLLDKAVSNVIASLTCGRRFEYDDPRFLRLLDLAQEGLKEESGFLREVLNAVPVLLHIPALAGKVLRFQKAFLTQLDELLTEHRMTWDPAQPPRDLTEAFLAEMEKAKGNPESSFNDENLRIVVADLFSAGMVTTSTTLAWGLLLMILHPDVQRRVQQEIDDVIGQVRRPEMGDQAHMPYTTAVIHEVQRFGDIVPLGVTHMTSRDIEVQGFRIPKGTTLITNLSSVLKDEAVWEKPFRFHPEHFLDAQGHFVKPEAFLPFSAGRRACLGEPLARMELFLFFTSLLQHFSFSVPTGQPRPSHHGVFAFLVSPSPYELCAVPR

COc1ccc(-c2nc(-c3ccccc3)oc2NC2CCCCC2)cc1
inactive: Potency [1] | Potency [2] | Potency [3] | Potency [4] | Potency [5]

COC(=O)CC=C1c2ccccc2OC[C@@H](OC)[C@H]1C
inactive: Potency [1] | Potency [2] | Potency [3] | Potency [4] | Potency [5]

C=CCOC(=O)C(C(C)=O)[C@@H](NC(=O)OC)c1ccc(F)cc1 (stereo partly drawn)
inactive: Potency [1] | Potency [2] | Potency [3] | Potency [4] | Potency [5]

COC(=O)CC1c2ccccc2C(Cc2ccc(OC)cc2)C(C)N1C(=O)OC (stereo not drawn)
inactive: Potency [1] | Potency [2] | Potency [3] | Potency [4] | Potency [5]

COCn1c2ccccc2c2nnc(C(=O)O)nc21
inactive: activity change, negative = inhibition [6] -6.97% [at 11.4 µM] | activity change, negative = inhibition [7] -11.5% [at 11.4 µM] | activity change, negative = inhibition [8] 12.8% [at 11.4 µM] | activity, negative = inhibition [9] 65.8% [at 11.4 µM] | Potency [1] | Potency [2] | Potency [3] | Potency [4] | Potency [5]

COC1=C[C@H](C(=O)NCc2ccc(Br)cc2)[C@H](C)[C@@H](c2ccccc2)CC1=O
inactive: Potency [1] | Potency [2] | Potency [3] | Potency [4] | Potency [5]

CC#CCN1C(=O)N(C)C(c2ccccc2)C(C(=O)OC)=C1C (stereo not drawn)
inactive: Potency [1] | Potency [2] | Potency [3] | Potency [4] | Potency [5]

COc1cc(CO[C@H]2C=C[C@@H](c3ccccc3)O[C@H]2CO)cc(OC)c1
inactive: Potency [1] | Potency [2] | Potency [4] | Potency [5]

C[C@@H]1CC[C@H]2C(=O)N(Cc3ccccc3)C[C@@H](O)CN2[C@@H]1c1cccc(Br)c1
inactive: Potency [1] | Potency [2] | Potency [3] | Potency [4] | Potency [5]

COc1ccc(NC2=CC(c3ccccc3)N(c3ccc(OC)cc3)C2=O)cc1 (stereo not drawn)
inactive: Potency [1] | Potency [2] | Potency [4] | Potency [5]

COc1cc2c(c(OC)c1OC)CC(C)=C(C)CC2NC(=O)C(F)(F)F (stereo not drawn)
inactive: Potency [1] | Potency [2] | Potency [3] | Potency [4] | Potency [5]

C=C(C)C(O)C=Cc1ccc(Br)cc1 (stereo not drawn)
inactive: Potency [1] | Potency [2] | Potency [3] | Potency [4] | Potency [5]

CO[C@H](C1CCCCC1)[C@H](C)C=CCC(=O)OCCCc1ccccc1
inactive: Potency [1] | Potency [2] | Potency [3] | Potency [4] | Potency [5]

COC(=O)C[C@H]1c2ccccc2[C@@H]2C(=C[C@@H](C)[C@H]3C(=O)NC(=O)[C@H]32)N1C(=O)OC
inactive: Potency [1] | Potency [2] | Potency [4] | Potency [5]

O=C(NC(CC1=CCCCC1)c1ccc2ccccc2c1)C(F)(F)F (stereo not drawn)
inactive: Potency [1] | Potency [3] | Potency [5]

CC(C)[C@@H](OCc1ccccc1)[C@H](C)C=NOC[C@@H](C)[C@H](OCc1ccccc1)C(C)C
inactive: Potency [1] | Potency [3] | Potency [4] | Potency [5]

CC(C)(C)OC(=O)N1CCC[C@@H]1C(O)(c1ccccc1)c1ccccc1
inactive: Potency [1] | Potency [2] | Potency [4] | Potency [5]

CC(C)=CCN1C(=O)[C@@]2(CC(C)=C[C@@H](COCc3ccccc3)O2)c2ccccc21
active: Potency [2] 1900 nM
inactive: Potency [1] | Potency [4] | Potency [5]

COC(=O)C(C(=O)OC)[C@@H]1O[C@@]23COC=C[C@]2(C)[C@@H]3c2ccccc21
inactive: Potency [1] | Potency [3] | Potency [5]

COc1cccc(CO[C@H]2C=C[C@@H](c3ccccc3)O[C@H]2CBr)c1
inactive: Potency [1] | Potency [3] | Potency [4] | Potency [5]

C[C@H]1CCCC(=O)N[C@@H](c2ccccc2)[C@@H](C)CCCC(=O)N[C@@H]1c1ccccc1
inactive: Potency [1] | Potency [2] | Potency [4] | Potency [5]

C=CCN1C(=O)CC[C@@]23C1=NC(C(=O)OC)=C(C(=O)OC)[C@@H]2N(CC=C)c1ccccc13
active: Potency [5] 2370 nM
inactive: Potency [1] | Potency [3] | Potency [4]

c1ccc(CCc2nc(-c3ccccc3)oc2NC2CCCCC2)cc1
inactive: Potency [1] | Potency [3] | Potency [5]

CCCCc1nc2c(c3c1C[C@H](C)OC3)CN(S(=O)(=O)c1ccccc1C(=O)OC)CC2
inactive: Potency [1] | Potency [2] | Potency [4] | Potency [5]

Cc1c(O)c(=O)ccn1Cc1ccccc1
inactive: activity change, negative = inhibition [6] -0.343% [at 11.4 µM] | activity change, negative = inhibition [7] -6.33% [at 11.4 µM] | activity, negative = inhibition [9] 38.4% [at 11.4 µM] | Potency [1] | Potency [2] | Potency [5]

O=C1[C@H]2[C@@H]3[C@@H](O)[C@H](O)CC(=NOCc4ccccc4)[C@@H]3CC[C@H]2C(=O)N1Cc1ccc2c(c1)OCO2
inactive: Potency [1] | Potency [3] | Potency [4] | Potency [5]
